Experimental data taken from the supplement of paper PMC6522484.
± gives the standard deviation of the averaged measurements.

Tests used:
DLD1 [1] = test: cell viability (CellTiter-Glo) relative to plate median (fraction of plate median); higher = more viable cells; settings: 5 µM; treatment time 24 h; reporter: 7TFP
Outline: (§1)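 Stable lentiviral TCF/Wnt firefly luciferase reporters (7TFP or TCF4/Wnt) were present in the colorectal cancer cell lines used. These cells received library compounds at a final 5 µM for 24 h, and parallel plates were read for firefly luciferase or CellTiterGlo luminescence. Each well was normalised to the plate median, and the value reported is the mean of two independent replicates.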

HCT116 = test: as above; settings: 5 µM; treatment time 24 h; reporter: TCF4/Wnt
Outline: as §1

SW480 [2] = test: as above; settings: 5 µM; treatment time 24 h; reporter: 7TFP
Outline: as §1

DLD1 [3] = test: TCF/Wnt firefly luciferase reporter signal relative to plate median (fraction of plate median); higher = higher Wnt reporter signal; settings: 5 µM; treatment time 24 h; reporter: 7TFP
Outline: as §1

SW480 [4] = test: as above; settings: 5 µM; treatment time 24 h; reporter: 7TFP
Outline: as §1

SMILES | cell viability (DLD1 [1]) | cell viability (HCT116) | cell viability (SW480 [2]) | TCF/Wnt firefly luciferase reporter signal (DLD1 [3]) | TCF/Wnt firefly luciferase reporter signal (SW480 [4])
Cc1cnc(NC(=O)C2=C(O)c3ccccc3S(=O)(=O)N2C)s1 | 1.01 ± 0.04 | 1.05 ± 0.078 | 0.995 ± 0.079 | 1.02 ± 0.031 | 1.03 ± 0.044
OC(c1cc(C(F)(F)F)nc2c(C(F)(F)F)cccc12)C1CCCCN1 (stereo not given) | 0.953 ± 0.033 | 1.005 ± 0.0071 | 1.02 ± 0.051 | 1.18 ± 0.028 | 1.11 ± 0.057
NS(=O)(=O)c1cc2c(cc1Cl)NCNS2(=O)=O | 0.988 ± 0.1 | 1.02 | 1.04 ± 0.042 | 1.15 ± 0.071 | 1.1 ± 0.028
CC(=O)OCC(=O)[C@@]1(O)[C@H](OC(C)=O)C[C@H]2[C@@H]3CCC4=CC(=O)C=C[C@]4(C)[C@@]3(F)[C@@H](O)C[C@@]21C | 1.01 ± 0.069 | 1.09 ± 0.057 | 1.03 ± 0.052 | 1.1 ± 0.26 | 0.894 ± 0.069
CCn1cc(C(=O)O)c(=O)c2cc(F)c(N3CCN(C)CC3)cc21 | 1 ± 0.04 | 1.015 ± 0.0071 | 0.982 ± 0.018 | 1.19 ± 0.035 | 1.05 ± 0.078
O=C1C=C(O)C(=O)c2ccccc21 | 1.025 ± 0.0071 | 1.06 ± 0.035 | 1.02 ± 0.047 | 0.947 ± 0.09 | 0.985 ± 0.11
CCOc1ccc(C(=O)c2ccc(O)c(O)c2O)cc1 | 0.928 ± 0.13 | 0.97 ± 0.18 | 1 ± 0.052 | 0.964 ± 0.093 | 1.1 ± 0.071
CCN(CC)CCCC(C)Nc1c2ccc(Cl)cc2nc2ccc(OC)cc12 (stereo not given) | 1.02 ± 0.014 | 0.886 ± 0.19 | 1.05 ± 0.014 | 1.11 ± 0.042 | 0.888 ± 0.036
COc1ccc(CC(=O)c2ccc(O)cc2O)cc1 | 0.962 ± 0.054 | 0.955 ± 0.14 | 0.995 ± 0.036 | 1.13 ± 0.057 | 1.07 ± 0.078
COC(=O)[C@]1(C)CCC[C@]2(C)c3ccc(C(C)C)cc3C(=O)CC12 (stereo not given in full) | 1.1 ± 0.13 | 1.03 ± 0.081 | 1.05 ± 0.028 | 1.07 ± 0.25 | 1.07
